Among the data in PubChem BioAssay AID652128 (Broad Institute, 2013) are outcome values, retold here.

Some of the results follow. Records with an inconclusive call do not appear. Calls of active or inactive are those of the source.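 How the source made its calls: active means fitted half-maximal concentration for signal loss at or below twice the highest dose tested, in every separate run (actives reach about 64 µM in these data); inconclusive means runs disagree, or flat partial signal loss, or poor fit; inactive means the rest.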

A short description of the assay: DNA binders displacing acridine orange – biochemical, fluorescence polarization, cherry-pick, artefact control for RAD52 inhibitor project, dose response (AID 652128). The note with it: Salmon sperm DNA/acridine orange FP displacement, DNA binding. On the technique in general: Polarisation of emitted light reports the rotation of a fluorescent probe.
As for `COc1ccc(NC(=O)C2C3CCC(O3)C2C(=O)O)cc1OC` (stereo not given), the outcome was inactive.

Take `Cc1cc2oc3ccc(NCCC4CCCN4C)cc3c(=O)c2cc1C` (stereo not given): the call was inactive. The entry for `Cc1ccc(C(=O)N/C(=C/c2ccc(-c3cccc([N+](=O)[O-])c3)o2)C(=O)NCCCN(C)C)cc1` is “inactive”; for `CN1CCN(C2Cc3ccc(Cl)cc3Sc3ccc(F)cc32)CC1` (stereo not given) it is “inactive”; for `CCN(CC)CCNC(=O)c1ccc(NC(=O)c2cc(-c3ccncc3)nc3ccccc23)cc1` it is “inactive”. The entry for `Cn1ccc(=Nc2ccc(NC(=O)c3ccc(N=c4ccn(C)c5ccc([N+](=O)[O-])cc45)cc3)cc2)cc1` is “inactive”; for `Nc1ncc(CN2CCCC(C(=O)Nc3ccc(-c4ccco4)cc3)C2)cn1` (stereo not given) it is “inactive”. The entry for `NCCCNC(=S)NCCCN(Cc1ccc(Cl)cc1)c1ccc(Br)cn1` is “inactive”; for `NCCCCCC(=O)N/N=C/c1ccc2nccnc2c1` it is “inactive”; for `CN(Cc1ccccc1F)c1cc2c(c3c1ccn3C)C1CCC2O1` (stereo not given) it is “inactive”.
